Screening data from PubChem BioAssay.
Compounds with a hit are over-represented: about 0.77% of the library has one in this group of screens.
IL2 activator = activators of IL-2. AID 652025. hit rate 0.065% among 360,000. IL-2 activation reporter assay, cell-based qHTS; stimulated with anti-CD3/CD4/CD28 beads; in transgenic mouse T cells. activation, % (series mostly up to about 46 µM); in the data active = activation above about 50%; inconclusive = mostly about 30% to 49%; note: 0% is about no effect
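Quantitative HTS in unstimulated transgenic mouse T cells, with memory T cells as non-tolerant control and PMA/ionomycin as tolerance-bypass control. Compound pretreatment lasted 60 minutes before 18 h bead stimulation; EGFP/DsRed fluorescence read.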
Vif-A3G inh = inhibitors of Vif-APOBEC3G interaction. Q9HC16. HeLa A3G-eYFP + Vif (tagged APOBEC3G with the HIV-1 protein that degrades it), YFP fluorescence, overnight. Potency, µM (doses to about 46.1 µM), inactives show at the top dose activity, negative = active, usual class: inhibitors. hit rate 0.076% among 410,000. AID 602310; note: potency is the fitted concentration of half-maximal effect; % is set by controls: 0 for no effect and ±100 for the full control effect; nearly all actives have a fitted effect of over 60% in size
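HeLa cells stably expressing Vif and C-terminally eYFP-tagged A3G, seeded overnight at 37 deg C, then exposed to compound by pintool overnight at 37 deg C. Rise in yellow fluorescence (Ex 488/Em 500-530, Acumen) marks blocked Vif-driven A3G degradation.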
KAT2A inh = blocks human GCN5L2 histone acetyltransferase | Q92830 | GCN5L2 HAT assay, ThioGlo1 CoA-SH fluorescence | Potency, µM (highest dose often 58.9 µM), inactives show at the highest dose activity change, negative = inhibition, usual class: inhibitors | hit rate 0.21% among 390,000; note: potency is the fitted concentration of half-maximal effect; % is set by controls: 0 for no effect and ±100 for the full control effect
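Compounds, pin-transferred from DMSO stocks, meet 20nM GCN5L2 for 15 min before the reaction begins with H3(1-25) peptide (75uM) and acetyl-CoA (70uM). Thiol-reactive ThioGlo1 reports CoA release over 20 min at room temperature.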
PKM2 activator = increases activity of human pyruvate kinase M2; purified PKM2, Kinase-Glo ATP luminescence, activation; response scale: 0% is enzyme alone, no compound; AID 1631; hit rate 0.34% among 260,000; Potency, µM (doses to about 57.5 µM), for inactives: top-dose activation, hits mostly activators; note: potency is the fitted concentration of half-maximal effect; % is set by controls: 0 for no effect and ±100 for the full control effect; nearly all actives have a fitted effect of over 55% in size
Target sequence (P14618 whole entry, looked up): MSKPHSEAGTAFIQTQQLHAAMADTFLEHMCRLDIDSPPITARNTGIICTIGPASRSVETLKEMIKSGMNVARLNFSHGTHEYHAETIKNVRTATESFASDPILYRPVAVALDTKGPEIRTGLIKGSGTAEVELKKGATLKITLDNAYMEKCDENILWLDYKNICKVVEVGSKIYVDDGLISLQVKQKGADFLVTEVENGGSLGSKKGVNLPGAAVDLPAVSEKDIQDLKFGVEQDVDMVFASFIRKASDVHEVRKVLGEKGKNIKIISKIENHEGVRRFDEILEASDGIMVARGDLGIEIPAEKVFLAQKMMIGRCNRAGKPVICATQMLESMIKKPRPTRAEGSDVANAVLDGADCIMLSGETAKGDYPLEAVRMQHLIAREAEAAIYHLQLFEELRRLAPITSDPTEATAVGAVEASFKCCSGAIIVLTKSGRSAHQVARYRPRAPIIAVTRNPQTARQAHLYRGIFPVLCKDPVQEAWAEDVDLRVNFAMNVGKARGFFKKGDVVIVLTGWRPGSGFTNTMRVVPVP
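Purified hPK-M2 (>95% pure) converted ADP (0.1 mM final) to ATP with 0.5 mM PEP in 50 mM imidazole pH7.2, KCl, MgCl2, Tween 20, BSA; 1 h at room temperature. ATP detected by Kinase-Glo luminescence.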
RGS12 GoLoco inh = blocks human Gai1 binding to RGS12 GoLoco peptide, red readout. P63096. Gai1:RGS12 GoLoco peptide FP, rhodamine, 10 min. Potency, µM (series often up to 61.6 µM), without a hit: at the top dose activity, negative = inhibition, hits mostly inhibitors. hit rate 0.44% among 230,000. AID 880; active = well fitted inhibition curve with a large enough effect, not every such curve was filed as active; inactive = no such curve, though single readings can be large or run the other way; note: potency is the fitted concentration of half-maximal effect; % is set by controls: 0 for no effect and ±100 for the full control effect; nearly all actives have a fitted effect of over 30% in size
Vif-APOBEC3F blk = blocks the Vif interaction with APOBEC3F; HeLa A3F-eYFP + Vif (tagged APOBEC3F with the HIV-1 protein that degrades it), YFP fluorescence increase; AID 602313; hit rate 0.2% among 390,000; Potency, µM (highest dose often 46.1 µM), without a hit: at the top dose activity, negative = active; note: potency is the fitted concentration of half-maximal effect; % of control where 0% means no effect; nearly all actives have a fitted effect of over 65% in size
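HeLa cells stably expressing A3F-eYFP plus Vif, plated and incubated overnight at 37 deg C, then exposed to compounds overnight at 37 deg C. Blocked degradation read as raised yellow fluorescence (Ex 488/Em 500-530).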
Active calls of the source: *; u = inconclusive; x = not tested or not shown. Unless noted, calls come from the whole dose curve; as a rule, active = well fitted curve in the direction sought with a large enough effect; inconclusive = small, poorly fitted or top-dose-only effect, or another doubt; inactive = no such curve, though single readings can be large; an effect the other way counts as inactive or inconclusive.

SMILES | IL2 activator | Vif-A3G inh | KAT2A inh | PKM2 activator | RGS12 GoLoco inh | Vif-APOBEC3F blk
COCCNc1nc(NCc2cc(-c3ccc(OC)cc3)no2)c2sccc2n1 | 0 | u | x | x | x | x
CCCCc1nnc(NC(=O)CSCc2cc(=O)n3c(C)csc3n2)s1 | -1 | -4% | -8% | x | x | 5%
CC(=O)Nc1ccc(S(=O)(=O)Nc2nnc(C(C)(C)C)s2)cc1 | 1 | -1% | -8% | 16µM* | -11% | 0%
CC(C)NC(=O)COc1ncnc2sccc12 | -2 | -1% | 32µM* | 3% | 5% | 0%
CCSc1n[nH]c(=S)s1 | -3 | 0% | 32µM* | -37% | -43% | 9%
COc1ccccc1NC(=O)C1=C(C)Nc2c(C(=O)Nc3cccc(C)c3)cnn2C1c1ccccc1C (centres undefined) | x | -4% | 28µM* | x | x | -12%
CN(C)c1ccc(/C=C(/C#N)C(=O)NCc2ccccc2)o1 | 83* | u | -3% | 3% | 6% | 10µM*
COc1ccccc1CN(Cc1cc2cc3c(cc2[nH]c1=O)OCCO3)Cc1nnnn1Cc1ccco1 | 2 | -15% | u | 20µM* | 8% | u
C/C(=N\NC(=O)C(C)n1nc(C)c([N+](=O)[O-])c1C)c1ccccc1O (centres undefined) | -5 | -2% | -6% | 4% | 4% | 5.6µM*
O=C(O)c1cc(O)c2c(c1)[C@@H]([C@H]1c3cc(C(=O)O)cc(O)c3C(=O)c3c(O[C@@H]4O[C@H](CO)[C@@H](O)[C@H](O)[C@H]4O)cccc31)c1cccc(O[C@@H]3O[C@H](CO)[C@@H](O)[C@H](O)[C@H]3O)c1C2=O | 0 | 1% | 0.63µM* | x | x | 4%
CC(C)(C)NS(=O)(=O)c1ccc2c(c1)oc(=O)c1cc(S(=O)(=O)NC(C)(C)C)ccc12 | -1 | -6% | -16% | -15% | -5% | 4%
O=c1c2c([nH]n1-c1ccccc1)CCCC2 | 0 | 10% | 2% | 2% | 9% | 0%
CC(C)(C)c1ccc(S(=O)(=O)/C=C\C#N)cc1 | x | x | 28µM* | x | 3% | x
C=CCOc1ccc(/C=C/C(=O)OCC(=O)NCCC2=CCCCC2)cc1 | -3 | 0% | -2% | -2% | x | -1%
CC(C)(C)SCCNC(=O)/C=C/c1ccccc1 | 1 | -7% | -2% | -3% | -1% | -10%
COC(=O)c1ccccc1NC(=O)c1cc(-c2cccs2)on1 | -2 | 0% | 3.2µM* | -4% | -2% | -6%
COc1ccc(CNc2nc3ccccc3n2C)c(OC)c1 | 1 | 1% | 23% | -55% | -7% | 6%
COc1cc(/C=N\Nc2ccc([N+](=O)[O-])cc2)ccc1OCC(=O)Nc1ccc(C)c(C)c1 | 2 | -1% | u | -4% | 10% | 10µM*
COc1ccc(NC(=O)CN(c2ccc([N+](=O)[O-])cc2)S(=O)(=O)c2ccccc2)cc1 | 0 | u | 3% | -14% | -34% | 5%
O=C(Nc1ccccc1)[C@@H]1[C@@H]2C(=O)N(c3ccc(F)cc3)C(=O)[C@@H]2[C@H]2C=CC=NN21 | -1 | 0% | -15% | 8.9µM* | 24% | 1%
O=[N+]([O-])c1ccccc1S(=O)(=O)Nc1ccc(-c2ccc(N3CCOCC3)nn2)cc1 | 0 | -12% | -10% | x | x | 13µM*
N#C/C(=C\c1ccc(-c2ccc(Cl)c(C(=O)O)c2)o1)c1nc2ccccc2[nH]1 | x | u | -24% | x | x | u
O=C(NCCN1CCNC1=O)c1ccc2sc([C@H]3C[C@H](O)[C@@H](CO)O3)nc2c1 | 0 | 2% | x | x | x | x
Cn1cc(/C=C/c2cc[n+](C)cc2)c2cc(Cl)ccc21 | 104* | u | -20% | x | x | u
O=C(c1ccccc1)c1c2c(cc3sc4ccccc4[n+]13)-c1cccc3cccc-2c13 | 2 | 6.3µM* | -9% | -4% | 1.3µM* | u
COc1ccccc1CNC(=O)CCCc1nnc2n(C)c(=O)c3sccc3n12 | 2 | 0% | -8% | x | x | 0%
CCCOc1ccc(N)cc1N | 0 | u | 4% | 4% | 14% | 22µM*
